PubChem BioAssay AID1159580 (chemical genetic matrix, 2015)
“And” between values parts separate entries of the source, which are not always exact repeats. Identical values can stand only once. In all, about 5,500 compounds went through this assay and about 2,000 (36%) were called active. Roughly 18% stayed inconclusive and do not appear here. Cut-off read from the data, not from the text of the source: active = normalized growth mostly below about 0.91 (no sharp cut-off); inconclusive = no clear call, values can overlap the other calls; inactive = mostly above about 0.92. This is one part of the list.

Test: chemical genetic growth profiling, strain panel (AID 1159580);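 note: tested at 20 µM; growth read once vehicle control cultures reached saturation at 30 °C; 1 = growth at the plate median or of vehicle wells; lower values mean less growth of the strain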
Settings: S. cerevisiae deletion strains, growth OD

Measured: normalized growth

COc1ccc(OC)c(C(O)CNC(=O)CN)c1 (stereo not given)
inactive: locus YAL021C, strain ccr4, stronger effect = lower value 0.984 | locus YAL026C, strain drs2, stronger effect = lower value 1 | locus YAL030W, strain snc1, stronger effect = lower value 1.01 | locus YBL061C, strain skt5, stronger effect = lower value 1.01 | locus YBR009C, strain hhf1, stronger effect = lower value 1 | locus YBR021W, strain FUR4, stronger effect = lower value 1.02 | locus YBR023C, strain chs3, stronger effect = lower value 1 | locus YBR171W, strain sec66, stronger effect = lower value 1.02 | locus YBR229C, strain ROT2, stronger effect = lower value 0.961 | locus YBR231C, strain swc5, stronger effect = lower value 1 | locus YBR279W, strain paf1, stronger effect = lower value 1.01 | locus YCL011C, strain gbp2, stronger effect = lower value 1.01 | locus YCL016C, strain dcc1, stronger effect = lower value 1.01 | locus YCL029C, strain bik1, stronger effect = lower value 0.987 | locus YCL061C, strain MRC1, stronger effect = lower value 1.01 | locus YCL069W, strain vba3, stronger effect = lower value 1.01 | locus YCR088W, strain abp1, stronger effect = lower value 0.996 | locus YDL005C, strain med2, stronger effect = lower value 1 | locus YDL035C, strain GPR1, stronger effect = lower value 0.986 | locus YDL040C, strain nat1, stronger effect = lower value 0.997 | locus YDL074C, strain BRE1, stronger effect = lower value 0.962 | locus YDL101C, strain DUN1, stronger effect = lower value 0.987 | locus YDL134C, strain PPH21, stronger effect = lower value 1 | locus YDL185W, strain tfp1, stronger effect = lower value 0.979 | locus YDL192W, strain arf1, stronger effect = lower value 0.964 | locus YDR001C, strain nth1, stronger effect = lower value 0.997 | locus YDR069C, strain doa4, stronger effect = lower value 1 | locus YDR101C, strain arx1, stronger effect = lower value 0.98 | locus YDR137W, strain rgp1, stronger effect = lower value 1.01 | locus YDR150W, strain NUM1, stronger effect = lower value 0.993 | locus YDR159W, strain sac3, stronger effect = lower value 0.989 | locus YDR162C, strain NBP2, stronger effect = lower value 0.983 | locus YDR195W, strain ref2 0.977 | locus YDR297W, strain sur2, stronger effect = lower value 1 | locus YDR318W, strain mcm21, stronger effect = lower value 0.982 | locus YDR334W, strain swr1, stronger effect = lower value 1.01 | locus YDR335W, strain msn5, stronger effect = lower value 1 | locus YDR388W, stronger effect = lower value 0.983 | locus YDR392W, strain spt3, stronger effect = lower value 1.02 | locus YDR502C, strain sam2, stronger effect = lower value 0.981 | locus YEL003W, strain gim4, stronger effect = lower value 0.998 | locus YEL037C, strain rad23, stronger effect = lower value 1 | locus YEL061C, strain CIN8 (second series), stronger effect = lower value 1.01 | locus YEL061C, strain CIN8, stronger effect = lower value 0.979 | locus YER015W, strain faa2, stronger effect = lower value 1.02 | locus YER016W, strain bim1, stronger effect = lower value 1 | locus YER110C, stronger effect = lower value 0.973 | locus YER111C, strain swi4, stronger effect = lower value 1.01 | locus YER155C, strain BEM2 (second series), stronger effect = lower value 1.01 | locus YER155C, strain BEM2, stronger effect = lower value 1 | locus YER167W, strain BCK2, stronger effect = lower value 1.01 | locus YFR010W, strain ubp6, stronger effect = lower value 1.01 | locus YGL078C, strain dbp3, stronger effect = lower value 0.974 | locus YGL086W, strain mad1, stronger effect = lower value 0.979 | locus YGL167C, strain pmr1, stronger effect = lower value 0.995 | locus YGL173C, strain kem1, stronger effect = lower value 0.995 | locus YGL227W, strain vid30, stronger effect = lower value 1 | locus YGL240W, strain doc1, stronger effect = lower value 1.02 | locus YGL248W, strain PDE1, stronger effect = lower value 0.967 | locus YGL253W, strain hxk2, stronger effect = lower value 1.02 | locus YGR135W, strain pre9, stronger effect = lower value 0.999 | locus YGR229C, strain SMI1, stronger effect = lower value 0.99 | locus YGR252W, strain gcn5, stronger effect = lower value 0.956 | locus YHR013C, strain ard1, stronger effect = lower value 1.01 | locus YHR027C, strain rpn1, stronger effect = lower value 0.999 | locus YHR030C, strain SLT2, stronger effect = lower value 1 | locus YHR079C, strain IRE1 (second series), stronger effect = lower value 0.991 | locus YHR079C, strain IRE1, stronger effect = lower value 1.01 | locus YHR094C, strain hxt1, stronger effect = lower value 0.978 | locus YHR129C, strain ARP1, stronger effect = lower value 0.996 | locus YHR142W, strain chs7, stronger effect = lower value 0.997 | locus YIL066C, strain RNR3, stronger effect = lower value 0.969 | locus YIL073C, strain SPO22, stronger effect = lower value 0.985 | locus YIL125W, strain kgd1, stronger effect = lower value 0.975 | locus YIR030C, strain dcg1, stronger effect = lower value 0.986 | locus YJL092W, strain hpr5, stronger effect = lower value 1.01 | locus YJL095W, strain BCK1 (second series), stronger effect = lower value 1 | locus YJL095W, strain BCK1, stronger effect = lower value 0.975 and 1.03 | locus YJL115W, strain asf1, stronger effect = lower value 1 | locus YJL129C, strain trk1, stronger effect = lower value 0.999 | locus YJL134W, strain LCB3, stronger effect = lower value 0.991 | locus YJL154C, strain vps35, stronger effect = lower value 0.992 | locus YJL164C, strain tpk1, stronger effect = lower value 1 | locus YJL166W, strain qcr8, stronger effect = lower value 1 | locus YJL168C, strain set2, stronger effect = lower value 0.976 | locus YJL187C, strain SWE1 (second series), stronger effect = lower value 0.958 | locus YJL187C, strain SWE1, stronger effect = lower value 1 | locus YJR043C, strain POL32, stronger effect = lower value 0.944 | locus YJR066W, strain TOR1, stronger effect = lower value 1 | locus YJR075W, strain HOC1, stronger effect = lower value 0.993
